# Results filed as inconclusive are left out. Activity calls are given as the source filed them. How the source made its calls: active means hit-call score of the fitted dose curve at least 0.9, where 1 is the maximum; inconclusive means response in the unintended direction; inactive means score below 0.9.
# Molecular target: frog Peroxisome Proliferator-activated Receptor-gamma (PPARg), pparg (gene 397769) (UniProt P37234)
# Test: ATG_frPPARg_EcoTox2: Attagene TRANS-FACTORIAL EcoTox-2 HepG2 Assay for frog Peroxisome Proliferator-activated Receptor-gamma (PPARg)
# Description: ATG_EcoTox2 is a cell-based, multiplexed assay created by modifying the existing Attagene TRANS-FACTORIAL system to include a panel of nuclear receptors from some or all the following species: human (Homo sapiens), african clawed frog (Xenopus laevis), rainbow trout (Oncorhynchus mykiss), japanese medaka (Oryzias latipes), and zebrafish (Danio rerio). The ECOTOX2-FACTORIAL format uses HepG2, a human liver cell line, with measurements taken at 24 hours after chemical dosing in a 24-well plate. ATG_frPPARg_EcoTox2 is one of 29 assay components calculated in the ATG_EcoTox2 assay. It is designed to make measurements of mRNA induction, a form of inducible reporter, as detected with fluorescence intensity signals by Reverse transcription polymerase chain reaction (RT-PCR) and Capillary electrophoresis technology.The assay endpoint ATG_frPPARg_EcoTox2 was analyzed in the positive analysis fitting direction relative to DMSO as the negative control and baseline of activity. Using a type of inducible reporter, measures of mRNA for gain-of-signal activity can be used to understand the reporter gene at the transcription factor-level as they relate to the gene PPARg. Furthermore, this assay endpoint can be referred to as a primary readout, because this assay has produced multiple assay endpoints where this one serves a reporter gene function. To generalize the intended target to other relatable targets, this assay endpoint is annotated to the nuclear receptor intended target family, where the subfamily is non-steroidal.
# Human liver HepG2 cells are transiently transfected with multiple reporter transcription units (MRTUs) in 6-well plates using FuGene 6 reagent (Roche; 3 ml FuGene/1 mg DNA). The MRTU constructs are regulated by a cis-regulating element (promoter). Each RTU expresses a GAL4-UAS that regulates the transcription of a nearby target reporter gene sequence. A major difference between the CIS and TRANS system is that in CIS activities of endogenous TFs are measured, whereas the TRANS assay evaluates changes in activities of exogenous, chimeric NR-Gal4 proteins. […] At the end of 24 hour incubation, total RNA was isolated using TriZol reagent (Invitrogen). The isolated RNA is then reverse-transcribed using oligo(dT) primer and Mo-MLV reverse transcriptase (Invitrogen) with DNAse I (Ambion) treatment for 30 min. The one-tenth of the produced cDNA was amplified by PCR using Taq DNA polymerase (Invitrogen) and two reporter sequence-specific primers. The PCR products were fluorescently labeled by primer extension with 6-arboxyfluorescein (6-FAM) 5'-labeled reporter sequence-specific primer (2 min at 95 C, 20 s at 68 C and 10 min at 72 C) and these products were digested with 5U of HpaI (New England Biolabs) for 2h at 37 C. The fragments were purified using Qiaquick PCR columns (Qiagen), analyzed on an ABI 3130xL genetic analyzer (Applied Biosystems) with peak positions identified by using a set of X-rhodamine (ROX)-labeled MapMarker1000 molecular weight standards (BioVentures). The raw capillary electrophoresis data was processed using Attagraph software (Attagene).
# Sequence of frog Peroxisome Proliferator-activated Receptor-gamma (PPARg), pparg (gene 397769) (P37234 whole entry, looked up): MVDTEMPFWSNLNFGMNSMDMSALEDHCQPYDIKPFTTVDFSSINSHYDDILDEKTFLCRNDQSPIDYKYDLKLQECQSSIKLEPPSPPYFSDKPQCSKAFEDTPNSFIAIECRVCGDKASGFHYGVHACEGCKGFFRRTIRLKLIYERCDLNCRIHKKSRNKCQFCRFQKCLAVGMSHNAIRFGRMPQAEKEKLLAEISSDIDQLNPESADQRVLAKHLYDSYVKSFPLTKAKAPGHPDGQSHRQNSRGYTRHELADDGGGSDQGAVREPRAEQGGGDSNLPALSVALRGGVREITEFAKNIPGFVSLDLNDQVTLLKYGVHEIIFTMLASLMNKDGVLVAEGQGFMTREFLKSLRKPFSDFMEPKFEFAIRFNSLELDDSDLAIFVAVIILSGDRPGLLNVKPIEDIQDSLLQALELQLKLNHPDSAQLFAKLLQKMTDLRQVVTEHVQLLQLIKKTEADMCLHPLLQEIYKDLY
row,SMILES,outcome
1,CC(c1cc2ccccc2s1)N(O)C(N)=O (stereo not drawn),inactive
2,C[C@@H]1C[C@H]2[C@@H]3CCC4=CC(=O)C=C[C@]4(C)[C@@]3(F)[C@@H](O)C[C@]2(C)[C@@]1(O)C(=O)COP(=O)(O)O,inactive
3,Cc1ccc(C)c(OCCCC(C)(C)C(=O)O)c1,inactive
4,CC(C)(Oc1ccc(CCNC(=O)c2ccc(Cl)cc2)cc1)C(=O)O,inactive
5,C=C(c1ccc(C(=O)O)cc1)c1cc2c(cc1C)C(C)(C)CCC2(C)C,inactive
6,CC(C)OC(=O)C(C)(C)Oc1ccc(C(=O)c2ccc(Cl)cc2)cc1,inactive
7,CC(C)(Oc1ccc(Cl)cc1)C(=O)O,inactive
8,Cc1cccc(Nc2cc(Cl)nc(SCC(=O)O)n2)c1C,inactive

# Reference: PubChem BioAssay AID2284349 (EPA ToxCast)
